Experiment [1] deals with DLD1. As to the kind of experiment: cell viability (CellTiter-Glo) relative to plate median (fraction of plate median); higher = more viable cells. The following applies: 5 µM; treatment time 24 h; reporter: 7TFP. In a few lines:
(§1)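 Two independent replicates were averaged for each reported value. Library compounds were applied at a final 5 µM for 24 h to colorectal cancer cell lines stably expressing lentiviral TCF/Wnt firefly luciferase reporters. Firefly luciferase or CellTiterGlo luminescence from each well was normalised to the plate median.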
(Cellular ATP, detected with luciferase, serves as a proxy for viable cell number.)

The subject of a further experiment is HCT116. The experiment is described as above. The following applies: 5 µM; treatment time 24 h; reporter: TCF4/Wnt. Summed up:
as §1

In experiment [2] the test system is SW480. The experiment is described as above. The note with it: 5 µM; treatment time 24 h; reporter: 7TFP. In a few lines:
as §1

For experiment [3], the system named is DLD1. As to the kind of experiment: TCF/Wnt firefly luciferase reporter signal relative to plate median (fraction of plate median); higher = higher Wnt reporter signal. The note with it: 5 µM; treatment time 24 h; reporter: 7TFP. Summed up:
as §1
(In general: Reporter assays use an easily measured gene product as a stand-in for the process of interest.)

The subject of experiment [4] is SW480. The experiment is described as above. The following applies: 5 µM; treatment time 24 h; reporter: 7TFP. In a few lines: as §1

Structures are written as SMILES. Where “and” joins values, the source holds several entries; their conditions need not be identical. Equal entries are not always repeated. ± gives the standard deviation of the averaged measurements.

Regarding `Cc1cccc(C)c1OCC(C)N` (stereo not given), the values for the cell viability in the experiment on DLD1 [1], in the experiment on HCT116 and in the experiment with SW480 [2] were 0.988 ± 0.059, 0.983 ± 0.12 and 1.06, respectively. Moreover, the “TCF/Wnt firefly luciferase reporter signal” value with DLD1 [3] was found to be 1.19 ± 0.078; in the experiment on SW480 [4], 1.05 ± 0.1.

Regarding `COc1ccc2oc3ccccc3c(=O)c2c1`, the cell viability with DLD1 [1] was determined as 1.075 ± 0.0071; in the experiment on HCT116 it was 1.05 ± 0.078; in the experiment with SW480 [2], 1.09 ± 0.05. The “TCF/Wnt firefly luciferase reporter signal” value amounted to 1.15 ± 0.13 with DLD1 [3] and 1.1 ± 0.078 with SW480 [4].

For `COc1ccccc1N1CCN(CCCNc2cc(=O)n(C)c(=O)n2C)CC1`, the cell viability in the experiment on DLD1 [1] was 0.938 ± 0.037; with HCT116 it was 0.885 ± 0.018; in the experiment on SW480 [2], 0.93 ± 0.025. In addition, the “TCF/Wnt firefly luciferase reporter signal” value in the experiment with DLD1 [3] stood at 1.03 ± 0.05; with SW480 [4], 0.953 ± 0.081.

As for `CC(=O)OCC(=O)[C@@]1(O)CC[C@H]2[C@@H]3CCC4=CC(=O)CC[C@]4(C)[C@H]3[C@@H](O)C[C@@]21C`, the figures for the cell viability in the experiment with DLD1 [1], with HCT116 and with SW480 [2] were 1.04 ± 0.077, 1.08 ± 0.057 and 1.04 ± 0.05, respectively. The figures for the “TCF/Wnt firefly luciferase reporter signal” value with DLD1 [3] and in the experiment with SW480 [4] were 1.05 and 1.07 ± 0.064, respectively.

Take `C/C=C(/C(=C/C)c1ccc(O)cc1)c1ccc(O)cc1`: the cell viability in the experiment with DLD1 [1] is 0.987 ± 0.018; in the experiment on HCT116, 0.997 ± 0.061; in the experiment with SW480 [2], 1 ± 0.015. For the same compound, the results for the “TCF/Wnt firefly luciferase reporter signal” value with DLD1 [3] and with SW480 [4] were 1.07 ± 0.15 and 1.09 ± 0.071, respectively.

In the case of `C=C[C@]1(C)C=C2C(=O)[C@@]3(O)OC(=O)[C@@]4(CCCC(C)(C)[C@H]34)[C@@]2(O)CC1` [Sphaeropsidin A], the figures for the cell viability in the experiment with DLD1 [1], with HCT116 and with SW480 [2] were 0.898 ± 0.16, 0.973 ± 0.067 and 0.952 ± 0.015, respectively. For the same compound, the “TCF/Wnt firefly luciferase reporter signal” value was 0.938 ± 0.086 in the experiment with DLD1 [3] and 1.05 ± 0.19 in the experiment on SW480 [4].

For the compound `COC(=O)C1=CO[C@@H](O[C@@H]2O[C@H](CO)[C@@H](O)[C@H](O)[C@H]2O)[C@@H]2[C@@H](C)CC(=O)[C@]12O`, the values for the cell viability in the experiment on DLD1 [1], with HCT116 and in the experiment with SW480 [2] were 0.871 ± 0.067, 0.88 ± 0.17 and 0.988 ± 0.06, respectively. The “TCF/Wnt firefly luciferase reporter signal” value in the experiment on DLD1 [3] was 1.04 ± 0.19; in the experiment with SW480 [4], 1.08 ± 0.035.

Consider `C/C=C/C=C/C1C=CC2CC(C)CCC2C1(C)/C(O)=C1/C(=O)NC(C(C)O)C1=O` (stereo not given) [Altersetin], for which the cell viability stood at 1 ± 0.023 with DLD1 [1], 0.974 ± 0.018 with HCT116 and 1 ± 0.011 in the experiment on SW480 [2]. Besides, the “TCF/Wnt firefly luciferase reporter signal” value amounted to 1 ± 0.043 with DLD1 [3] and 0.923 ± 0.052 in the experiment on SW480 [4].

Take `CC1(C)S[C@@H]2[C@H](NC(=O)COc3ccccc3)C(=O)N2[C@H]1C(=O)O`: the cell viability with DLD1 [1] came to 1.09 ± 0.021; with HCT116, 1.05; in the experiment on SW480 [2], 1.01 ± 0.023. Moreover, the “TCF/Wnt firefly luciferase reporter signal” value in the experiment on DLD1 [3] was found to be 1.1 ± 0.028; in the experiment with SW480 [4] it was 1.08 ± 0.05.

Take `COC(=O)c1c(OC)cc2c(c1C)Oc1c(Cl)c(O)c(Cl)c(C)c1C(=O)O2`: the cell viability in the experiment with DLD1 [1] is 1.02 ± 0.036; in the experiment on HCT116, 1.04 ± 0.014; in the experiment on SW480 [2], 0.99 ± 0.0042. The figures for the “TCF/Wnt firefly luciferase reporter signal” value with DLD1 [3] and in the experiment with SW480 [4] were 1.05 ± 0.085 and 0.954 ± 0.028, respectively.

Regarding `OCC(O)C(O)C(O)CO` (stereo not given), the cell viability was 0.921 and 1.07 in the experiment on DLD1 [1]; 0.918 and 1.01 with HCT116; 0.905 and 0.944 with SW480 [2]. Moreover, the “TCF/Wnt firefly luciferase reporter signal” value with DLD1 [3] was 1.02 and 1.01; in the experiment on SW480 [4], 1.06 and 1.04.

As for `COc1cccc(OC)c1C(=O)N[C@@H]1C(=O)N2[C@@H]1SC(C)(C)[C@@H]2C(=O)O`, the cell viability in the experiment with DLD1 [1] was 1.05 ± 0.071; in the experiment with HCT116 it was 1.17 ± 0.042; in the experiment with SW480 [2], 1.07 ± 0.035. In addition, the figures for the “TCF/Wnt firefly luciferase reporter signal” value with DLD1 [3] and in the experiment with SW480 [4] were 1.14 ± 0.21 and 1.06 ± 0.16, respectively.

As to `CC1(C)Oc2ccc3ccc(=O)oc3c2CC1O` (stereo not given), the cell viability worked out at 0.993 ± 0.011 with DLD1 [1], 1.01 ± 0.042 with HCT116 and 1.07 ± 0.021 in the experiment with SW480 [2]. In addition, the entries for the “TCF/Wnt firefly luciferase reporter signal” value with DLD1 [3] and with SW480 [4] were 0.996 ± 0.19 and 0.791 ± 0.089, respectively.

For the compound `CC1CCC2(OC1)OC1CC3C4CCC5C[C@@H](O)CCC5(C)C4=CCC3(C)C1[C@@H]2C` (stereo partly drawn) [3beta-HYDROXYISOALLOSPIROST-9(11)-ENE], the cell viability turned out to be 1.02 ± 0.021 in the experiment on DLD1 [1], 0.997 ± 0.12 in the experiment with HCT116 and 0.973 ± 0.052 with SW480 [2]. Moreover, the “TCF/Wnt firefly luciferase reporter signal” value in the experiment with DLD1 [3] amounted to 1.02 ± 0.11; in the experiment with SW480 [4], 1.01 ± 0.016.

Consider `Cc1cc(O)c(C=O)c2c1C(=O)Oc1c(C)c(O)c3c(c1O2)C(O)OC3=O` (stereo not given), for which the cell viability in the experiment on DLD1 [1] worked out at 0.975 ± 0.092; in the experiment on HCT116, 1.11; in the experiment with SW480 [2], 0.988 ± 0.017. Besides, the “TCF/Wnt firefly luciferase reporter signal” value was 1.04 ± 0.068 in the experiment on DLD1 [3] and 1.02 ± 0.036 in the experiment with SW480 [4].

The values above are taken from the supplement of paper PMC6522484.
